Results on five molecules are retold here after PubChem BioAssay.

A short description of assay [1]: small molecules captured by biotinylated probe aFSTL3 – biochemical, small-molecule microarray, fluorescence 635/667, stem cell growth factor project, primary screen (AID 1064).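 Note: measures binding of the biotinylated anti-FSTL3 antibody to printed compounds.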 To be noted: higher = more signal.
Assay [2] in a line: binders from COS7 lysate, DM2A8 probe, primary screen, torsin A project, cell lysate, small-molecule microarray, fluorescence 635/667 (AID 1065). To be noted: higher = more signal, COS7 lysate expressing mutant human TOR1A.
A short description of assay [3]: small molecules captured by biotinylated probe aFGF2 – biochemical, small-molecule microarray, fluorescence 635/667, stem cell growth factor project, primary screen (AID 1067).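 Note: measures binding of biotinylated aFGF2 protein to printed compounds on slides; z-score merges feature fluorescence and signal-to-noise across triplicate slides.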 As to conditions: higher = more signal.
Assay [4] can be described thus: small molecules captured by biotinylated probe aFGF10 – biochemical, small-molecule microarray, fluorescence 635/667, stem cell growth factor project, primary screen (AID 1071).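 Note: score merges 667 nm spot intensity and signal to noise from triplicate slides.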 To be noted: higher = more signal.
Assay [5] concerns the target Neurogenic locus notch homolog protein 2 (Homo sapiens) (UniProt Q04721). Kind of assay: small molecules binding Notch2 protein – biochemical, small-molecule microarray, 635 nm fluorescence, stem cell growth factors, primary screen (AID 1073). To be noted: higher = more signal.
In assay [6] the target is Pro-neuregulin-1, membrane-bound isoform (Homo sapiens) (UniProt Q02297). Description: small molecules binding neuregulin-1 protein – biochemical, small-molecule microarray, fluorescence 635/667, psychiatric disease protein project, primary screen (AID 1075).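 Note: score combines 667 nm spot fluorescence with signal to noise.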 As to conditions: NRG1 binding, 635 nm fluorescence, higher = more signal.
Chain of Pro-neuregulin-1, membrane-bound isoform (Homo sapiens) (Q02297 whole entry, looked up, the tested form may be a part, canonical isoform): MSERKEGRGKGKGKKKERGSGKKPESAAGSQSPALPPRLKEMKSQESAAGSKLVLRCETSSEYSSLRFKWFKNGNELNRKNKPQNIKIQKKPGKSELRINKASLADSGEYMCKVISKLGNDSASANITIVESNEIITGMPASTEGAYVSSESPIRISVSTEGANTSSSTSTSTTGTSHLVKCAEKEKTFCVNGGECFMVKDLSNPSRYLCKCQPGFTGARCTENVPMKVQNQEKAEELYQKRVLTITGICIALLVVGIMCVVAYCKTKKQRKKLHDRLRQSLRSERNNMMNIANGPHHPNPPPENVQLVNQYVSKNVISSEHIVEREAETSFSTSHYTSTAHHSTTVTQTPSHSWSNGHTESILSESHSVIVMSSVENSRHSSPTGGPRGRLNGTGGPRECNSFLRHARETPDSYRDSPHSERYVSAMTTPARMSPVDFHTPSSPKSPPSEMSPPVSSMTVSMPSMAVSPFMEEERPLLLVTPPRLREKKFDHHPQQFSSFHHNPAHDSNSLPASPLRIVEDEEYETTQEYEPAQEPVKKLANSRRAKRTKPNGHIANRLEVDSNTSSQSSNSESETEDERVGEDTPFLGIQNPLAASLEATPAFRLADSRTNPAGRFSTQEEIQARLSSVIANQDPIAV
The subject of assay [7] is Neuregulin-1 EGF-like domain. Kind of assay: small molecules binding NRG1 EGF domain – biochemical, small-molecule microarray, 635 nm fluorescence, primary screen (AID 1081).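 Note: binding of the protein to compounds printed on small-molecule microarray slides.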 As to conditions: higher = more signal.
The nature of assay [8]: FRG1 expression reporter modulators in myotubes – cell-based, C2C12 myotubes, firefly/Renilla luciferase, luminescence, FRG1 inhibition for FSHD, primary screen (AID 1084). To be noted: FRG1 promoter luciferase, higher = more signal, called active from +8 up or from −8 down.
A short description of assay [9]: small molecules captured by biotinylated probe aFST – biochemical, small-molecule microarray, fluorescence 635/667, stem cell growth factor project, primary screen (AID 1086).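 Note: score merges 667 nm fluorescence with signal-to-noise of each printed compound spot.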 To be noted: higher = more signal.
Assay [10] is described as follows: binders of probe aHhip on microarray, primary screen, stem cell growth factor project, biochemical, small-molecule microarray, fluorescence 635/667 (AID 1087).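 Note: score merges spot fluorescence at 667nm with spot signal to noise ratio.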 To be noted: higher = more signal.
In assay [11] the test system is PRMT1 (protein arginine N-methyltransferase 1). Description: small molecules binding arginine methyltransferase PRMT1 – biochemical, small-molecule microarray, 635 nm fluorescence, primary screen (AID 1088).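 Note: binding of Prmt1 protein to compounds spotted on small-molecule microarray slides.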 As to conditions: higher = more signal.
Assay [12] can be described thus: growth effects on S. cerevisiae YJM789 – YJM789 clinical isolate, OD600, 24 h, basal, primary screen (AID 1089).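 Note: growth of clinical yeast isolate S. cerevisiae YJM 789 seeded 1000 cells per well; test concentration not given here.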 As to conditions: higher = more signal, called active from +8 up or from −8 down.
The nature of assay [13]: S. pombe growth modifiers, basal conditions – strain 972, OD600, 24 h, no modulator, primary screen (AID 1090).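 Note: basal condition with compound alone and no growth modifier present; test concentration not given here.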 To be noted: S. pombe 972 growth, higher = more signal, called active from +8 up or from −8 down.
Assay [14] is described as follows: budding yeast growth modifiers under rapamycin – strain BY4716, OD600, 96 h, primary screen (AID 1091). Note: test concentration not given here. As to conditions: S. cerevisiae BY4716 + rapamycin, higher = more signal, called active from +8 up or from −8 down.
Assay [15] deals with Torsin-1A-interacting protein 2 (Homo sapiens) (UniProt Q8NFQ8). Kind of assay: small molecules binding lysate-expressed LULL1 – cell lysate, human LULL1 lysate, 635/667 nm fluorescence, primary screen (AID 1092).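 Note: probe is lysate of COS7 cells overexpressing human LULL1; score merges per-feature 667 nm fluorescence with signal-to-noise.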 To be noted: small-molecule microarray, hLULL1 lysate binding, 635 nm fluorescence; higher = more signal.
Chain of Torsin-1A-interacting protein 2 (Homo sapiens) (Q8NFQ8 whole entry, looked up): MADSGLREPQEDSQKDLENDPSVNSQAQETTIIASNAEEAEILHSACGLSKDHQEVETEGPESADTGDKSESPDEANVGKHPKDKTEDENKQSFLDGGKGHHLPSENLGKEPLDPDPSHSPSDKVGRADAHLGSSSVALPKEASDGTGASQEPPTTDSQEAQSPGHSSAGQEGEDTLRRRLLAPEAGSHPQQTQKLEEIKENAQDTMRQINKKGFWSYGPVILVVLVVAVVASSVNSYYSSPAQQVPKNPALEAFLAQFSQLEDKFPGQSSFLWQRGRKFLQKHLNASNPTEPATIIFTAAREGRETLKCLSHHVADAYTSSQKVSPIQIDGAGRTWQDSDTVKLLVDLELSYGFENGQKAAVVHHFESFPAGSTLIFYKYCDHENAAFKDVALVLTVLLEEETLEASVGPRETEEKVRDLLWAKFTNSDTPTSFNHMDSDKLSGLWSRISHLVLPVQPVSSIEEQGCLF
Assay [16] can be described thus: optical density change of DRC41 E. coli – strain DRC41, OD650, 24 h, E. coli filamentation project, primary screen (AID 1093).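 Note: MC1000 strain lacking acrAB efflux and sulA so SOS filamentation is blocked; test concentration not given here.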 To be noted: E. coli DRC41 growth, higher = more signal, called active from +8 up or from −8 down.
Assay [17] is described as follows: probe aLefty2 binding to arrayed compounds – biochemical, biotinylated probe, 635/667 nm fluorescence, primary screen (AID 1094).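 Note: score merges spot fluorescence near 667 nm with spot signal-to-noise ratio.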 To be noted: small-molecule microarray, higher = more signal.
The test system of assay [18] is Noggin (protein binding on small-molecule microarray). Kind of assay: small molecules binding Noggin protein – biochemical, 635/667 nm fluorescence, primary screen (AID 1095).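 Note: score merges 667 nm feature fluorescence with signal to noise over triplicate slides.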 As to conditions: 635 nm fluorescence, higher = more signal.
For assay [19], the target named is Neurogenic locus notch homolog protein 3 (Homo sapiens) (UniProt Q9UM47). Description: small molecules binding NOTCH3 protein – biochemical, 635/667 nm fluorescence, primary screen (AID 1096). To be noted: small-molecule microarray, 635 nm fluorescence, higher = more signal.
Assay [20] can be described thus: probe aEGFR binding to arrayed compounds – biochemical, biotinylated probe, 635/667 nm fluorescence, primary screen (AID 1097).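 Note: probe is a biotinylated anti-EGFR antibody binding compounds printed on slides; score combines fluorescence near 667 nm and signal to noise of each spot.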 To be noted: small-molecule microarray, higher = more signal.

Calls of active or inactive are those of the source.

Chain of Neurogenic locus notch homolog protein 2 (Homo sapiens) (Q04721 whole entry, looked up, canonical isoform): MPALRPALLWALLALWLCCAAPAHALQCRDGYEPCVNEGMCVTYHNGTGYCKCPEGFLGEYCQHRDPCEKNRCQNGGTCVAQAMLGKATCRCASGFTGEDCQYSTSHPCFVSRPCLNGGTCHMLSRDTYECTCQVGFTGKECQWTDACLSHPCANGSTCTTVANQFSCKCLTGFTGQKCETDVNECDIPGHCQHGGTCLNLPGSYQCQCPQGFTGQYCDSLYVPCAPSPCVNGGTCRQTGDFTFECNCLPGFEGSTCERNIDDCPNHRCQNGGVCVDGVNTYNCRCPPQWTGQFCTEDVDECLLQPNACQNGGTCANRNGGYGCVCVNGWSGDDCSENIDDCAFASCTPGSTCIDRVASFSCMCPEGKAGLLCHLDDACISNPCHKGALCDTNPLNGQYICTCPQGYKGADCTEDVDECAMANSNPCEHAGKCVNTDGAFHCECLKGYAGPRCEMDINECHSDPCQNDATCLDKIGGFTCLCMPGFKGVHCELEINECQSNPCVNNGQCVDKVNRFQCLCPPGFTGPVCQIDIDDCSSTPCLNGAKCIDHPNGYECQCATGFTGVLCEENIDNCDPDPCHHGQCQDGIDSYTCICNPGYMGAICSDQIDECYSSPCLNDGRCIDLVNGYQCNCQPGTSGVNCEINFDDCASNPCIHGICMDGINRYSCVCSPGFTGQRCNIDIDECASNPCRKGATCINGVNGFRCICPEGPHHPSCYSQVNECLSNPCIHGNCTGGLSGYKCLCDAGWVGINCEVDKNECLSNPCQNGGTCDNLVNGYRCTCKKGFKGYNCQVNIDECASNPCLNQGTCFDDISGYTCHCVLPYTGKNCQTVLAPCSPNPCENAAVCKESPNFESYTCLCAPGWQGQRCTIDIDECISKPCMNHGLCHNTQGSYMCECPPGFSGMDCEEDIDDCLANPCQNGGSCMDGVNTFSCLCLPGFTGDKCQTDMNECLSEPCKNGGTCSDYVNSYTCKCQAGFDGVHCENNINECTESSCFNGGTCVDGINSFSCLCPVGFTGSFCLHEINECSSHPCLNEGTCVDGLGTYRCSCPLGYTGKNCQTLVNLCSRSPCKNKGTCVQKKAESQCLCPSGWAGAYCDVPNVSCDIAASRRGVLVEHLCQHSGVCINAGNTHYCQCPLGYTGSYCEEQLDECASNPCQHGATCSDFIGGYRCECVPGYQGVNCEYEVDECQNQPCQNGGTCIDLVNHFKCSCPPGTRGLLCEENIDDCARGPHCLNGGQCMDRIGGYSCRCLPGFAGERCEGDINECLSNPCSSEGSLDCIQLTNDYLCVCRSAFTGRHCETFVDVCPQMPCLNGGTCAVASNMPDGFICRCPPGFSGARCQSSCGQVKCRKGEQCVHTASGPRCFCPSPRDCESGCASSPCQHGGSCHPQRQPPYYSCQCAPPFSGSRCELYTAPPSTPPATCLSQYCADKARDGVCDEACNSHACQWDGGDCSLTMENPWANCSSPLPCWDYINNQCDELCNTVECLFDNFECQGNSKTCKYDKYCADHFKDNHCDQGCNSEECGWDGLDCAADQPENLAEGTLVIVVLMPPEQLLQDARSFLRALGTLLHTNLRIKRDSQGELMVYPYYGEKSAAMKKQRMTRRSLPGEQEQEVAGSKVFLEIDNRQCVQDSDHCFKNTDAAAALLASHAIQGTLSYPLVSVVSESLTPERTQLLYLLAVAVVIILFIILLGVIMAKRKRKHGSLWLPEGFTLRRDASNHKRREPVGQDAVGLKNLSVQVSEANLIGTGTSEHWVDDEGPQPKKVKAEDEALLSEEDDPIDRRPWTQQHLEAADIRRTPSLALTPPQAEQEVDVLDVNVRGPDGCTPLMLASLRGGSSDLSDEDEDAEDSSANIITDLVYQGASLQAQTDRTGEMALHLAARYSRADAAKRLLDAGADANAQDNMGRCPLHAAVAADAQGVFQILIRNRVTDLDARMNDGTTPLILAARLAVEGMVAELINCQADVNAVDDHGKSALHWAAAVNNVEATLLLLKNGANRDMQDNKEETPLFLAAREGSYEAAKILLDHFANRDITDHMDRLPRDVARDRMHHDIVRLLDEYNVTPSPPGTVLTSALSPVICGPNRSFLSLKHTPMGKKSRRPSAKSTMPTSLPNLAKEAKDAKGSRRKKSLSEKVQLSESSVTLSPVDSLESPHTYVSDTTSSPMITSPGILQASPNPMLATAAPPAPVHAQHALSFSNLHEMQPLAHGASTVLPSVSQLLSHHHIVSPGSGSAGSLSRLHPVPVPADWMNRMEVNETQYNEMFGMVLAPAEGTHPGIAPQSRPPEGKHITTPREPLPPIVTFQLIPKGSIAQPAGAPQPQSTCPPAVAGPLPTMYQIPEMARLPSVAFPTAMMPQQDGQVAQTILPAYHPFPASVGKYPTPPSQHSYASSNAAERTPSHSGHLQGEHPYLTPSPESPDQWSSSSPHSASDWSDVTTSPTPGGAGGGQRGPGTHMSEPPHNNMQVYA

Turning to `CN(C)CCCC[C@@H]1NC(=O)[C@@H]2C[C@H](C(=O)O)[C@H](c3ccc(O)cc3)N2C1=O`, the composite z-score is 0.491 in [1]; 0.738 in assay [2]; -0.128 in assay [3]; 0.217 in assay [4]; -0.0401 in assay [5]; 0.237 in assay [6]. Further, the composite z-score was 1.28 in assay [7]; 0.212 in assay [9]; -0.279 in assay [10]; 1.41 in assay [11]; 0.728 in assay [15]; -0.153 in assay [17]. For the same molecule, the composite z-score in assay [18] is 1.01; in assay [19], 0.385; in assay [20], -0.0605. Also, the z-score in [8] was 1.7 (inactive); in [12] it was -0.937 (inactive); in assay [13] it was -1.04 (inactive); in assay [14], -0.587 (inactive); in [16] it was 2.71 (inactive).

Consider `C[N+](C)(C)CCCCNC(=O)[C@@H]1C[C@@H]2C(=O)N3CCC[C@H]3C(=O)N2[C@@H]1c1cccc(OCCO)c1`, for which the composite z-score is -0.215 in [1]; 1.3 in assay [2]; -0.148 in [3]; 0.712 in assay [4]; -0.145 in assay [5]; 0.837 in [6]. Further, the composite z-score was 1.03 in assay [7]; 0.209 in assay [9]; 0.171 in assay [10]; 0.869 in assay [11]; 0.381 in [15]; -0.123 in assay [17]. In addition, the values for the composite z-score in assay [18], in [19] and in [20] were 1.64, 0.751 and 0.0051, respectively. The z-score in assay [8] was 1.19 (inactive); in [12] it was -1.09 (inactive); in assay [13], -1.74 (inactive); in assay [14], -2.42 (inactive); in assay [16], 1.54 (inactive).

`COc1ccc(C(O)C2C=CC3C(=O)N(C)C(=O)C3N2N2CCCCC2)cc1OCc1ccccc1` (stereo not given): the composite z-score in assay [1] is 0.556; in assay [2], -0.599; in assay [3], -0.0135; in assay [4], 0.49; in assay [5] it was 1.57; in assay [6], 1.52. Further, the composite z-score in [7] stood at 1.27; in assay [9] it was 0.994; in [10], 0.232; in [11], 0.922; in [15], 2.73; in assay [17], 0.491. In addition, the composite z-score in assay [18] is -0.171; in [19], 1.12; in [20], 0.0787. Also, the z-score in assay [8] is 0.451 (inactive); in assay [12], 0.371 (inactive); in assay [13] it was -0.0814 (inactive); in assay [14], 1.01 (inactive); in assay [16], -1.23 (inactive).

Consider `C=CCOC(=O)[C@@H]1[C@H]2C(=O)O[C@H](c3ccccc3)[C@H](c3ccccc3)N2[C@H](c2ccc(OCCOC(=O)[C@H]3C[C@H]4C(=O)N5CCC[C@H]5C(=O)N4[C@H]3c3ccc(O)cc3)cc2)[C@@]12C(=O)Nc1ccccc12`, for which the composite z-score is -0.536 in assay [1]; 0.774 in [2]; -0.0169 in assay [3]; 0.691 in [4]; 0.742 in assay [5]; 0.968 in assay [6]. Also, the composite z-score was 1.3 in assay [7]; -0.0007 in [9]; -0.0994 in assay [10]; 1.51 in assay [11]; 1.44 in assay [15]; 0.239 in assay [17]. The composite z-score in assay [18] was found to be 0.684; in assay [19], 0.695; in assay [20] it was 0.0459. Moreover, the z-score was -0.619 (inactive) in assay [8]; -0.0259 (inactive) in [12]; -0.766 (inactive) in [13]; 2.42 (inactive) in assay [14]; 2.52 (inactive) in [16].

As to `C=C(COC)/C(=C/C[C@@H](OC(=O)c1ccncc1)c1ccc(OCCO)cc1)c1cc(C(=O)OC)ccc1OC`, the composite z-score in [1] is -0.202; in assay [2] it was 0.984; in assay [3], -0.0775; in [4], 0.702; in [5], 0.864; in [6] it was 1.44. Moreover, the composite z-score in assay [7] was 1.2; in [9], 0.238; in assay [10], 0.219; in assay [11], 1.57; in assay [15] it was 2.75; in [17], -0.0903. Also, the composite z-score is 0.861 in assay [18], 1.12 in assay [19] and -0.0129 in [20]. Moreover, the z-score was -2.14 (inactive) in assay [8]; -1.08 (inactive) in assay [12]; -2.06 (inactive) in [13]; -1.83 (inactive) in assay [14]; 2.15 (inactive) in [16].
